An excerpt weighted towards active compounds, which were near 2.5% of everything screened.
UHRF1 MBD2 ctr – UHRF1 methyl-DNA binding inhibition | Q96T88 | UHRF1 binding to methylated oligo, TR-FRET | inhibition, % at 4.4 µM | 0.75% of 370,000 active | AID 687016; in the data active = inhibition above about 21%;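 also: UHRF1 SRA domain binding a hemimethylated CpG hairpin DNA probe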
LEDGF integ inh – blocks HIV-1 LEDGF/p75-dependent DNA integration. TR-FRET IN-LEDGF/p75 DNA integration, Eu/Cy5. AID 743269. 0.64% of 370,000 active. inhibition, % at 3.7 µM;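 active = inhibition above the screen-wide mean plus 3 SD, cut at about 13% in these data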;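 also: signal is the Cy5 over europium emission ratio at 671 and 618 nm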
PRMT1 inh – blocks human protein arginine methyltransferase 1; Q99873; recombinant PRMT1, activity-based probe fluorescence polarization; inhibition, % at 2.79 µM; 1.3% of 370,000 active; AID 652257;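 active = inhibition above about 21% made by adding two undisclosed values, limit read from the data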
Target sequence (Q99873 whole entry, looked up): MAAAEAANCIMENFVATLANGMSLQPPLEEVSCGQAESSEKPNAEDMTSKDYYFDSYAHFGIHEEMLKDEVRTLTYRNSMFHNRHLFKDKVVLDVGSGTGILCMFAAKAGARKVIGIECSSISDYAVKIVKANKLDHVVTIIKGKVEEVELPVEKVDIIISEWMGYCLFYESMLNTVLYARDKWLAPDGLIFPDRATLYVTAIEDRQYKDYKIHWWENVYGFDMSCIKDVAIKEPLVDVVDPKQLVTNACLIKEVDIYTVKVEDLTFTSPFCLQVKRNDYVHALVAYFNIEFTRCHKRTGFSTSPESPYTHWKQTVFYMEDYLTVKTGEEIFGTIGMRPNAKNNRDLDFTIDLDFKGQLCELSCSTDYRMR
MBD2 DNA inh – MBD2-methylated oligo binding inhibition; Q9UBB5; TR-FRET, MBD2 binding to methylated oligonucleotide; inhibition, % at 4.4 µM; 0.31% of 370,000 active; AID 686964; in the data active = inhibition above about 13%
Numbers stand for hits.

For O=[N+]([O-])c1ccc(S(=O)Cc2ccccc2)c([N+](=O)[O-])c1 (stereo not given) the results were UHRF1 MBD2 ctr inactive, LEDGF integ inh inactive, PRMT1 inh 38 and MBD2 DNA inh inactive.
For CCOC(=O)C1=CCC(c2cccc3ccccc23)N(S(=O)(=O)c2ccc(C)cc2)C1 (stereo not given) the results were UHRF1 MBD2 ctr inactive, LEDGF integ inh inactive, PRMT1 inh inactive and MBD2 DNA inh inactive.
For COC(=O)Nc1ccc2ccc3c(NC(=O)OC)ccc4ccc1c2c43 the results were UHRF1 MBD2 ctr inactive, LEDGF integ inh inactive, PRMT1 inh inactive and MBD2 DNA inh inactive.
Screening COc1cc2ccccc2nn1 returned UHRF1 MBD2 ctr inactive, LEDGF integ inh inactive, PRMT1 inh inactive and MBD2 DNA inh inactive.
O=C(O)CCSC1CC(=O)N(c2ccccc2)C1=O (stereo not given) was read as UHRF1 MBD2 ctr inactive, LEDGF integ inh inactive, PRMT1 inh inactive and MBD2 DNA inh inactive.
`Cc1nc2cc3nc(C)sc3cc2s1` gave UHRF1 MBD2 ctr inactive, LEDGF integ inh inactive, PRMT1 inh 22 and MBD2 DNA inh inactive.
For CC(=O)Nc1ccc(-c2nc3ccccc3c(=O)o2)cc1 the results were UHRF1 MBD2 ctr inactive, LEDGF integ inh inactive, PRMT1 inh inactive and MBD2 DNA inh inactive.
CSCCC1NC(=O)N(C(C)C(=O)Nc2cc(Cl)cc(Cl)c2)C1=O (stereo not given) was read as UHRF1 MBD2 ctr 24, LEDGF integ inh inactive, PRMT1 inh inactive and MBD2 DNA inh inactive.
`FC(F)(F)c1ccccc1NC(=S)NC1CCN(Cc2ccccc2)CC1` gave UHRF1 MBD2 ctr 37, LEDGF integ inh inactive, PRMT1 inh inactive and MBD2 DNA inh inactive.
CC1CCCC(C)N1C(=O)c1cc2ncc(CCCl)cn2n1 (stereo not given) was read as UHRF1 MBD2 ctr 51, LEDGF integ inh inactive, PRMT1 inh inactive and MBD2 DNA inh inactive.
N#CCCN(CCC#N)C(=O)C1c2ccccc2Oc2ccccc21 was read as UHRF1 MBD2 ctr inactive, LEDGF integ inh inactive, PRMT1 inh 48 and MBD2 DNA inh inactive.
Screening CC(C)(C)NC(=O)C(c1cccc2ccccc12)n1c(=O)c(-c2ccccc2)nc2ccccc21 (stereo not given) returned UHRF1 MBD2 ctr inactive, LEDGF integ inh inactive, PRMT1 inh inactive and MBD2 DNA inh inactive.
Screening Cc1cc(C)c(CN2CCN(C(=O)CC[C@H]3O[C@@H](n4cnc5c(NC(=O)c6ccccc6)ncnc54)[C@H](O)[C@@H]3O)CC2)c(C)c1 returned UHRF1 MBD2 ctr inactive, LEDGF integ inh inactive, PRMT1 inh inactive and MBD2 DNA inh inactive.
For CC[C@]12c3[nH]c4cc(CCC(=O)N(C)C)ccc4c3CCN1C(=O)[C@@H](CC(=O)NCCCOC)C[C@@H]2C(=O)N1CCN(C(=O)c2ccco2)CC1 the results were UHRF1 MBD2 ctr inactive, LEDGF integ inh inactive, PRMT1 inh inactive and MBD2 DNA inh inactive.
`COc1ccccc1-n1cnnc1SC(C)C(=O)Nc1ccc(NC(C)=O)cc1` (stereo not given) gave UHRF1 MBD2 ctr inactive, LEDGF integ inh inactive, PRMT1 inh inactive and MBD2 DNA inh inactive.
Screening COC(=O)c1cccc(NC(=O)/C(=C\c2ccco2)NC(=O)c2ccco2)c1 returned UHRF1 MBD2 ctr inactive, LEDGF integ inh inactive, PRMT1 inh 25 and MBD2 DNA inh inactive.
COCc1ccc(C(=O)N2CCCC(Nc3ccc4c(c3)OCCO4)C2)o1 (stereo not given) was read as UHRF1 MBD2 ctr 21, LEDGF integ inh inactive, PRMT1 inh inactive and MBD2 DNA inh inactive.
For CCOC(=O)C1=C(COc2ccccc2)NC(=O)NC1c1ccc(Br)cc1 (stereo not given) the results were UHRF1 MBD2 ctr inactive, LEDGF integ inh inactive, PRMT1 inh inactive and MBD2 DNA inh inactive.
NC(=O)NC(=O)CC1S/C(=N/N=C/c2ccccc2)NC1=O (stereo not given) was read as UHRF1 MBD2 ctr inactive, LEDGF integ inh inactive, PRMT1 inh inactive and MBD2 DNA inh inactive.
`CNCc1ccccc1Sc1cc(O)ccc1O` gave UHRF1 MBD2 ctr inactive, LEDGF integ inh inactive, PRMT1 inh 58 and MBD2 DNA inh inactive.
For CCn1cc(C(=O)NCc2ccc3c(c2)OCO3)c(=O)c2cc(F)c(N3CCN(C(=O)c4ccco4)CC3)cc21 the results were UHRF1 MBD2 ctr inactive, LEDGF integ inh inactive, PRMT1 inh inactive and MBD2 DNA inh inactive.
`CC1CCN(S(=O)(=O)c2cccc(C(=O)NC3CCS(=O)(=O)C3)c2)CC1` (stereo not given) gave UHRF1 MBD2 ctr inactive, LEDGF integ inh inactive, PRMT1 inh inactive and MBD2 DNA inh inactive.
For CN1C(=O)c2ccc(NC(=O)CCS(=O)(=O)c3ccccc3)cc2C1=O the results were UHRF1 MBD2 ctr inactive, LEDGF integ inh inactive, PRMT1 inh inactive and MBD2 DNA inh inactive.
CCC(=O)N1CCc2cc(Br)cc(S(=O)(=O)N(C)c3ccc(OC)cc3)c21 was read as UHRF1 MBD2 ctr inactive, LEDGF integ inh inactive, PRMT1 inh inactive and MBD2 DNA inh inactive.
`COc1ccc(CC(=O)Nc2cc(Cl)ccc2C(=O)O)cc1` gave UHRF1 MBD2 ctr inactive, LEDGF integ inh inactive, PRMT1 inh inactive and MBD2 DNA inh inactive.

Screening results from PubChem.
